Data on 29 molecules can be found in PubChem BioAssay (NCATS).

Assay [1] is described as follows: Viability qHTS for spleen associated tyrosine kinase inhibitor (SYKi) naive MV4-11 cells (AID 1963823). Also: nearly all actives have a fitted effect of over 40% in size. Also: potency is read from the fitted curve at half-maximal effect. The procedure, abridged: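 SYK inhibitor-naive MV4-11 cells, 500 per well, exposed to compounds for 72 hr at 37 C, 5% CO2. Viability read as CellTiter-Glo luminescence after 10 min at room temperature.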
Assay [2] is described as follows: Viability qHTS for spleen associated tyrosine kinase inhibitor (SYKi) drug resistant MV4-11 cells (AID 1963824). Also: nearly all actives have a fitted effect of over 35% in size. Also: potency is read from the fitted curve at half-maximal effect. The essentials:
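CellTiter-Glo luminescence, read 10 min after reagent addition, reports viability after a 72 hr compound exposure. Cells are an MV4-11 line made resistant to SYK inhibition, seeded at 500 per well onto compound-containing plates.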

Assay [3] can be described thus: Quantitative highthroughput screen to assess conditional lethalithy of SEM cells grown in RPMI1640 with unreated serum (RPMI+s) (AID 1963883). Also: potency is read from the fitted curve at half-maximal effect; nearly all actives have a fitted effect of over 35% in size. The essentials: (§1)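 Each medium arm—HPLM with 10% dialyzed FBS, or RPMI1640 with 5 mM glucose and 10% untreated or dialyzed FBS—was screened against an 11-point, 3-fold compound titration for 48 h at 37 °C, with CellTiter-Glo luminescence as endpoint.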

Assay [4] can be described thus: Cellular viability qHTS for adrenocortical cancer (ACC) cell line SW-13 (AID 1963989). Also: nearly all actives have a fitted effect of over 65% in size. Also: potency is read from the fitted curve at half-maximal effect.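 As to activity (max response): cells grown in serum-free medium with ITS supplement; % is scaled to controls: 0 for no effect and ±100 for the full control effect.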 The conditions noted are these: SW-13 ACC cells viability, CellTiter-Glo, 48 h; activity (max response): stronger effect = lower value. The procedure, abridged: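 SW-13 cells in ITS-supplemented serum-free DMEM were plated overnight, then exposed for 48 h at 37C to compound titrations (up to 46 uM final). Viability was read by CellTiter-Glo luminescence; four-parameter logistic fits gave IC50 and efficacy.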
In general terms: In qHTS, concentration-response curves come from the screen itself.

Assay [5] in a line: Cellular viability qHTS for adrenocortical cancer (ACC) cell line NCI-H295R (AID 1963990).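 Also: 0% = DMSO only wells and -100% = full killing with cytotoxic reference compound; nearly all actives have a fitted effect of over 60% in size.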 The procedure, abridged: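 Luminescent ATP read-out (CellTiter-Glo, 20 min RT) after 48 h drug exposure of NCI-H295R cells; a titration up to 46 uM final. Data normalized to doxorubicin (100% inhibition) and DMSO (0%); 4-parameter fit gives IC50, max response.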
Assay [6] can be described thus: Quantitative highthroughput screen to assess conditional lethalithy of SEM cells grown in RPMI1640 with dialyzed fetal bovine serum (RPMI+ds) (AID 1963884). Also: potency is read from the fitted curve at half-maximal effect; nearly all actives have a fitted effect of over 35% in size. The procedure, abridged:
as §1

Molecules are shown by their SMILES. Where “and” joins values, the source holds several entries; their conditions need not be identical. Identical values can stand only once. Records with an inconclusive call do not appear. Where a structure was tested more than once in an assay, its records may differ in their call. Calls of active or inactive are those of the source. Calls follow the shape of the dose curve; as a rule, active = well fitted curve in the direction sought with a large enough effect; inconclusive = small, poorly fitted or top-dose-only effect, or another doubt; inactive = no such curve, though single readings can be large; an effect the other way counts as inactive or inconclusive.

Consider `Cc1ccc2nc(NC(=O)CSc3nc4c(c(=O)n3-c3ccccc3)SCC4)sc2c1`, for which the Potency entry in assay [1], in assay [2] and in assay [5] was “inactive” throughout. In addition, in assay [3], the Potency is 16.6 µM (active). For the same molecule, the activity (max response) in assay [4] was -6.8% (inactive).

Turning to `CCCCCCCC/C=C\CCCCCCCC(=O)NCc1ccc(O)c(OC)c1`, in assay [1], the Potency result is “inactive”. The Potency in assay [2] was 668 nM (active); in assay [4], 3.26 µM (active).

Take `CN1CCC(Nc2ncc3ncnc(Nc4ccc(F)c(Cl)c4)c3n2)CC1`: the Potency in assay [1] is 9.44 µM (active) and 9.2 µM (active); in assay [2] it was 18.8 µM (active) and 11.6 µM (active); in assay [4], 18.4 µM (active).

Take `COc1cc(C)c(/C=C/C(C)=C/C=C/C(C)=C/C(=O)O)c(C)c1C`: the Potency in assay [1] is 2350 nM (active); in assay [2], 4680 nM (active). Also, the activity (max response) in assay [4] is -22.4% (inactive).

For `O=C(O)CCC(=O)c1ccc(-c2ccccc2)cc1`, the Potency result in assay [1] and in assay [2] was “inactive” each time. Moreover, the activity (max response) in assay [4] is 23% (inactive).

For `Cc1cc(C(=O)Nc2cc(Nc3ccc4c(/C=C/c5ccccn5)n[nH]c4c3)ccc2F)n(C)n1`, the Potency in assay [1] was 9.2 µM (active) and 5.25 µM (active); in assay [2], 9.2 µM (active) and 5.25 µM (active); in assay [4], 22.4 µM (active).

Consider `CC1=C(C(=O)O)N2C(=O)[C@@H](NC(=O)[C@H](N)c3ccccc3)[C@H]2SC1`, for which the Potency result in assay [1] and in assay [2] was “inactive” in each case. Besides, the activity (max response) in assay [4] was 10% (inactive).

Regarding `COc1ccc(Cl)c(Nc2ncnc3cc(OCC4CCN(C)CC4)c(OC)cc23)c1`, the Potency is 5250 nM (active) in assay [1], 5170 nM (active) in assay [2] and 15.8 µM (active) in assay [4].

For the molecule `O=C(/C=C/c1cccnc1)NCCCCC1CCN(C(=O)c2ccccc2)CC1`, the values for the Potency in assay [1], in assay [2] and in assay [4] were 5.3 nM (active), 5.3 nM (active) and 0.0126 µM (active), respectively.

Turning to `CCCCCCCCCCCCCCCC(=O)NCCO`, the Potency entry in assay [1] and in assay [2] was “inactive” in each case. Moreover, the activity (max response) in assay [4] was 3.88% (inactive).

As to `Nc1nccc2c1ncn2[C@@H]1C=C(CO)[C@@H](O)[C@H]1O`, the Potency was 166 nM (active) in assay [1], 209 nM (active) in assay [2] and 7.94 µM (active) in assay [4].

For `NNc1nnc(NN)c2ccccc12`, the Potency entry in assay [1] and in assay [2] was “inactive” in each case. Besides, in assay [4], the activity (max response) is -8.18% (inactive).

Take `CCCCCOc1ccccc1/C(=C\SC)n1ccnc1`: the values for the Potency in assay [1], in assay [2] and in assay [4] were 11900 nM (active), 18800 nM (active) and 23.1 µM (active), respectively.

Consider `O=C(c1ccc(/C=C/c2n[nH]c3ccccc23)cc1)N1CCNCC1`, for which the results for the Potency in assay [1] and in assay [2] were 58 nM (active) and 206 nM (active), respectively. Besides, the activity (max response) in assay [4] was -10.3% (inactive).

With `Cc1cc(CS(=O)(=O)c2ccccc2)cc(OCc2ccc(CN3CCC[C@@H]3CO)cc2)c1`, the values for the Potency in assay [1], in assay [2] and in assay [4] were 16600 nM (active), 16600 nM (active) and 28.2 µM (active), respectively.

As to `O=c1[nH]c(=O)n([C@H]2C[C@H](O)[C@@H](CO)O2)cc1F`, the Potency in assay [1] is 29.9 nM (active) and 83.3 nM (active); in assay [2], 105 nM (active); in assay [4], 3.66 µM (active) and 3.55 µM (active).

On to `CCc1nc(C(N)=O)c(Nc2ccc(N3CCC(N4CCN(C)CC4)CC3)c(OC)c2)nc1NC1CCOCC1`, for which the Potency is 9 nM (active) and 18.6 nM (active) in assay [1]; 11.4 nM (active) and 26.3 nM (active) in assay [2]; 0.209 µM (active) in assay [6]; 17.8 µM (active) in assay [4].

In the case of `C/C(=N\NC(=O)c1cccc(S(=O)(=O)N2CCOCC2)c1)c1cc(Cl)ccc1O`, the Potency in assay [1] was 525 nM (active); in assay [2], 742 nM (active); in assay [4], 8.91 µM (active).

Regarding `NS(=O)(=O)c1cc2c(cc1Cl)NC(C1CC3C=CC1C3)NS2(=O)=O` (stereo not given), the Potency entry in assay [1] and in assay [2] was “inactive” in each case. The activity (max response) in assay [4] is -7.72% (inactive).

As for `CCC(=O)O[C@]1(C(=O)CCl)[C@@H](C)C[C@H]2[C@@H]3CCC4=CC(=O)C=C[C@]4(C)[C@@]3(F)[C@@H](O)C[C@@]21C`, the Potency was 4.73 µM (active) and 10.5 µM (active) in assay [1]; 15 µM (active) and 14.8 µM (active) in assay [2]. Besides, the activity (max response) in assay [4] is -11.2% (inactive) and -16.8% (inactive).

Consider `CC(=O)/C=C/C=C1/C2CCC(C2)C1(C)C` (stereo not given), for which the Potency result in assay [1] and in assay [2] was “inactive” throughout. Besides, the activity (max response) in assay [4] is 6.09% (inactive).

As to `Cc1c(-c2cnccn2)ssc1=S`, the Potency in assay [1] is 4170 nM (active); in assay [2], 4680 nM (active). Also, in assay [4], the activity (max response) is -8.54% (inactive).

Take `CCOC(=O)c1ccnc(CNCC(=O)N(CC)CCN(C)C)c1`: the Potency result in assay [1] and in assay [2] was “inactive” throughout. The activity (max response) in assay [4] was -23.8% (inactive).

As to `COc1ccc(S(=O)(=O)Nc2cc(-c3csc(C#N)c3)ccc2C)cc1`, the Potency is 83.3 nM (active) in assay [1], 93.4 nM (active) in assay [2] and 0.0631 µM (active) in assay [4].

Consider `Cn1c([N+](=O)[O-])cnc1COC(N)=O`, for which the Potency result in assay [1] and in assay [2] was “inactive” each time. Further, the activity (max response) in assay [4] is -4.89% (inactive).

On to `C[C@H](CN(C)C)Oc1nc(Nc2cc3cccc(Cl)c3cn2)cnc1C#N`, for which the Potency is 259 nM (active) and 934 nM (active) in assay [1]; 411 nM (active) and 934 nM (active) in assay [2]. Further, the activity (max response) in assay [4] is -6.08% (inactive).

In the case of `O=S(=O)(O)c1ccc2nc(-c3ccccc3)[nH]c2c1`, the Potency result in assay [1] and in assay [2] was “inactive” throughout. Moreover, the activity (max response) in assay [4] was -14% (inactive).

On to `CC[C@@]1(O)C(=O)OCc2c1cc1n(c2=O)Cc2c-1nc1ccccc1c2CCNC(C)C`, for which the Potency was 5.9 nM (active) in assay [1], 5.9 nM (active) in assay [2] and 0.0823 µM (active) in assay [4].

Turning to `C1=C/COCc2cc(ccc2OCCN2CCCC2)Nc2nccc(n2)-c2cccc(c2)COC/1`, the Potency result was “inactive and 118 nM (active)” in assay [1]; “inactive and 130 nM (active)” in assay [2]; 4.47 µM (active) in assay [4].
